Hits are enriched below; roughly 4.1% of the tested compounds scored in any of these assays.
DAX1 inh-1: DAX1 (NR0B1) inhibition, primary screen. HEK293T StAR-luciferase reporter, SF-1/DAX-1 repression relief. inhibition, % at 6.8 µM. 1.1% of 370,000 active. AID 652010;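 active = inhibition above the mean over all tested compounds plus 3 SD, cut at about 3.6% in these data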;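 note: higher inhibition means more luminescence from relief of DAX-1 repression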
hcDAF12 agonist: activators of H. contortus DAF-12 nuclear receptor. 1.4% of 370,000 active. AID 652067. activation, % at 6.8 µM. HEK293 hcDAF-12 lit1-tk-luc reporter, luminescence; 0% DMSO, 100% Δ7-dafachronic acid;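 active = activation above the mean of all tested compounds plus 3 SD, cut at about 5.5% in these data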
ssDAF-12 act: activates DAF-12 receptor from parasite S. stercoralis; HEK293 ssDAF-12/GRIP1 lit1-tk-luc reporter, luminescence; % of 3 µM dafachronic acid response; activation, % at 6.8 µM; 1% of 370,000 active; AID 652126;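 active = activation above the mean over all tested compounds plus 3 SD, cut at about 0.9% in these data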
DAX1 inh-2: NR0B1 (DAX1) inhibition; P51843; HEK293 Gal4-DAX1 luciferase reporter, luminescence; inhibition, % at 6.75 µM; 0.99% of 340,000 active; AID 504766;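 active = inhibition above the mean over all tested compounds plus 3 SD, cut at about 4.2% in these data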;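 note: inhibition shows as a rise in luminescence from relieved DAX1 repression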
Target sequence (P51843 207-470 limits assumed): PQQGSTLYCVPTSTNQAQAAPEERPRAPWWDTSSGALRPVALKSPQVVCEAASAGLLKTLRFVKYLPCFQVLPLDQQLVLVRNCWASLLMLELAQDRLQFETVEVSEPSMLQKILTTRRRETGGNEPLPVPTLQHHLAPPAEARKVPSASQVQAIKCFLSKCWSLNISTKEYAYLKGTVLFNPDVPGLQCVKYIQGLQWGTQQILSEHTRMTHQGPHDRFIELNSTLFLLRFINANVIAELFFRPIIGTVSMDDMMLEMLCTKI
hgDAF12 agonist: agonists of H. glycines DAF-12 nuclear receptor | activation, % at 6.8 µM | HEK293 GAL4-hgDAF12 UAS-luciferase reporter, agonist luminescence; normalized to butyrate control | AID 687014 | 1.8% of 370,000 active;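 active = activation above a cutoff set at the mean of all screened compounds plus 3 SD, cut at about 10% in these data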
Hits are given with their value; i = inactive; nt = not tested or not shown.

SMILES	DAX1 inh-1	hcDAF12 agonist	ssDAF-12 act	DAX1 inh-2	hgDAF12 agonist
O=C(Nc1ccccc1C(=O)N/N=C/c1ccccc1)c1ccco1	i	i	i	i	i
Cc1cc(Nc2cccc(F)c2)cc(=O)n1-c1cccc(F)c1	i	i	i	nt	i
CSc1ccccc1NC(=O)CN(C)Cc1c(O)ccc2ccccc12	i	6.2	i	i	i
CCn1c(=O)cc(OCC(=O)NCCC(C)C)c2ccccc21	i	i	0.9	i	i
Cc1onc(-c2ccccc2)c1C(=O)N1CCN(C(=O)C(=O)c2cccc(C(F)(F)F)c2)CC1	i	i	i	nt	i
CC(=O)c1ccccc1C(=O)N1CCC(CCC(=O)NCc2ccc(F)cc2)CC1	i	i	i	i	i
COc1ccc(-c2nnc(SCC(=O)Nc3ccc(Oc4ccccc4)cc3)n2Cc2ccco2)cc1	i	i	i	nt	i
CC(C)C[C@H]1COc2cc(NCc3ccc(Cl)c(Cl)c3)ccc2S(=O)(=O)N1	i	i	i	nt	i
CC(OC(=O)CNC(=O)C1CCCCC1)C(=O)NCc1ccccc1 (stereo not drawn)	i	i	1.6	i	i
Nc1ccc(C(=O)NN2C(=O)[C@H](Cl)C2c2ccc(Cl)cc2)cc1 (stereo partly drawn)	i	5.9	i	i	i
CC(=O)N1CCc2c(sc(NC(=O)c3ccc([N+](=O)[O-])o3)c2C#N)C1	i	i	i	i	i
CCOC(=O)Nc1ccc2nc(N3CCCCCC3)sc2c1	i	i	i	i	10.7
O=C(/C=C/c1ccccc1)NC(=O)c1ccccc1O	i	i	i	i	12
NC(=O)CSc1nc(C2CC2)nc2sc3c(c12)CCCC3	i	i	i	5.6	11.7
COc1cc(O)c(C(CC(=O)N2CCCCC2)c2ccc(N(C)C)cc2)c(OC)c1 (stereo not drawn)	i	i	i	i	i
COc1cc(C(=O)NNC(=O)C2CC=CCC2C(=O)O)cc(OC)c1OC (stereo not drawn)	i	i	1.9	i	i
c1ccc(SCc2nc(-c3ccncc3)no2)cc1	i	5.6	i	i	i
Cc1cc(C)n(-c2ccc(OCC(=O)O)nn2)n1	i	i	i	i	i
Cc1ccccc1OCC(=O)Nc1ccc2c(c1)OCCO2	i	i	i	8.2	12.8
CC1CCC2(CC1)NC(=O)N(CC(=O)NCCc1c[nH]c3ccccc13)C2=O (stereo not drawn)	i	i	i	i	i
O=C(Nc1sc2c(c1C(=O)O)CCCCC2)c1ccco1	i	i	i	i	i
CS(=O)(=O)c1nsc2nc(=O)c(/C=C3\C=Nc4ccccc43)c(N)n12	i	i	1.0	i	i
Cc1ccc(CCNC(=O)CCS(=O)(=O)c2ccc(Br)cc2)cc1	i	i	i	i	i
COC(=O)C1=C(C)N(Cc2cccc(C(F)(F)F)c2)C(=NCC2CC2)NC1c1cccc(F)c1 (stereo not drawn)	i	i	i	nt	i
O=C(Nc1ncc(Cc2ccccc2Cl)s1)C1CCCO1 (stereo not drawn)	i	i	i	i	12.2
SMILES	DAX1 inh-1	hcDAF12 agonist	ssDAF-12 act	DAX1 inh-2	hgDAF12 agonist
CC(C)C(=O)Nc1cccc(NC(=S)NC(=O)c2cccs2)c1	4.1	i	i	i	i
COc1cc(C(=O)N(C(C)C)C2CCCCC2)cc(OC)c1OC	i	i	i	i	i
COC(=O)c1c(N)[nH]c(C(=O)c2ccccc2)c1-c1ccc(Cl)cc1	i	i	i	nt	i
CCOc1ccc(CN(C)CC(=O)Nc2cc(OC)c([N+](=O)[O-])cc2C)cc1	i	i	1.2	i	i
Cc1occc1C(=O)Nc1cc(C(C)(C)C)on1	4.2	i	i	i	12.3
O=C(Cc1c(F)cccc1Cl)Nc1cc(S(=O)(=O)N2CCCCC2)ccc1N1CCOCC1	i	i	i	5.8	i
CCC(=O)N/C(N)=N/c1nc2ccccc2o1	i	i	i	5.4	i
CC(=O)c1ccc(NC(=O)CSc2nccn2C)cc1	i	i	i	i	i
O=C(c1ccc(-c2cc(Cl)ccc2Cl)o1)N1CCOCC1	i	i	i	i	i
CN1Cc2c(N3CCOCC3)nc3sc(C(=O)c4ccc(Br)cc4)c(N)c3c2CC1(C)C	i	i	i	nt	i
CC(C)[C@H]1/C(=C/C2CC2)N2C(=O)C[C@@H](c3ccccc3)N=C2N1Cc1ccc2c(c1)OCO2	i	i	i	nt	i
Cc1cc(C(F)(F)Cl)n2ncc(-c3ccccn3)c2n1	i	i	1.2	i	i
C/C(=N\NC(=O)c1ccc(CN2CCOCC2)cc1)c1ccc(NC(=O)c2ccccc2)cc1	i	i	i	i	11
Cn1c(=NC(=O)c2ccccc2[N+](=O)[O-])sc2cc(S(C)(=O)=O)ccc21	4.3	i	i	i	12
O=C(COc1ccc(Br)cc1Cl)c1ccc[nH]1	i	i	i	i	13
Cc1nc2ccc(Br)cn2c1C(=O)N/N=C\c1ccccc1[N+](=O)[O-]	i	6.2	i	nt	10.5
COc1ccccc1/C=C1/C(=O)N(c2ccccc2)N=C1C	i	i	i	i	i
C=CCN1C[C@@H](COCc2ccccc2)Oc2cccc(F)c2S1(=O)=O	i	i	i	nt	i
O=C(CC1CCCC1)NNC(=O)c1ccccc1O	i	i	1.3	i	i
O=C1C(C=NCc2cccnc2)=C(O)c2ccccc21	i	i	i	i	12.1
COC(=O)[C@]12C[C@H](CC(=O)NCc3ccc(OC)c(OC)c3)C(=O)N(Cc3ccc(Cl)cc3Cl)C1=C[C@H](C(C)C)O[C@@H]2C1CC1	i	i	i	nt	i
O=C(N/N=C1\CCCCc2ccccc21)c1ccccn1	i	i	i	i	12
N/C(=N\OC(=O)COc1ccc(Cl)cc1Br)c1cccnc1	i	i	i	i	11
O=C(CCCc1ccccc1)Nc1cccc(C(=O)O)c1	4.5	i	i	i	11.7
CN(C)/C=C/C(=O)/C=C/c1ccc(Cl)cc1	i	i	i	i	i
SMILES	DAX1 inh-1	hcDAF12 agonist	ssDAF-12 act	DAX1 inh-2	hgDAF12 agonist
COc1ccccc1Nc1cc2cc(Br)ccc2c(=O)[nH]1	i	6.2	i	i	i
Cc1cccc(NC(=O)NCCN2C(=O)C3C4C=CC(C4)C3C2=O)c1 (stereo not drawn)	i	i	i	i	11
COc1ccc(/[N+]([O-])=C/c2ccco2)cc1	i	i	i	i	10.5
CC(C)(C)C(=O)Nc1ccc(-c2cn3ccsc3n2)cc1	i	5.9	i	i	i
Nn1c(SCc2c(F)cccc2F)nnc1-c1ccccn1	i	i	i	24	i
O=C(CSc1ccccc1)Nc1ccc(N2CCOCC2)c(F)c1	4.4	i	i	i	i
Cc1cccc(/C=N/NC(=O)c2ccc3c(c2)OCCO3)c1O	i	i	1.1	i	i
O=C(CCNC(=O)c1ccccc1Cl)Nc1nc2ccccc2s1	i	6.4	i	i	i
CC1CCN(C(=O)COC(=O)c2ccc3c(c2)OCO3)CC1	i	i	i	i	12
Cc1ccc(/C=N/Nc2ncnc3nc[nH]c23)cc1	i	i	i	5.6	i
Cc1cccn2c(=O)c(C(=O)NC3CCCCC3C)c(O)nc12 (stereo not drawn)	4.0	i	i	i	i

Screening results (PubChem BioAssay)
